For six compounds, Potency and outcome results are on record in PubChem BioAssay (NCATS).

Records with an inconclusive call do not appear. The list shows a part of the results. Calls of active or inactive are those of the source. The call rests on the fitted dose curve; in most records, active means well fitted curve in the direction sought with a large enough effect; inconclusive means small, poorly fitted or top-dose-only effect, or another doubt; inactive means no such curve, though single readings can be large; an effect the other way counts as inactive or inconclusive.

One assay relates to CP260. The assay is described as follows: qHTS profiling for inhibitors of Plasmodium falciparum proliferation (AID 504749). Further: nearly all actives have a fitted effect of over 60% in size. Further: potency means the concentration at half of the fitted maximal effect. To be noted: P. falciparum in erythrocytes, SYBR Green DNA, 72 h; series mostly up to 28.7 µM. In a few lines: (§1)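 Readout was DNA-dye fluorescence from lysed cultures, ex 485/em 535 nm. Parasitized red cells had grown 72 h with compound; data scaled between 0.29 uM artemisinin and DMSO wells and corrected using vehicle-only plates.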
A general note: In qHTS, concentration-response curves come from the screen itself.

The test system of another assay is CP297. Described as above. Conditions: P. falciparum in erythrocytes, SYBR Green DNA, 72 h; series mostly up to 28.7 µM. In short, it runs like this: as §1
For another assay, the system named is DIV14. The description is as above. To be noted: P. falciparum in erythrocytes, SYBR Green DNA, 72 h; series mostly up to 28.7 µM. In a few lines:
as §1

The target in assay [1] is Pyruvate kinase (Leishmania mexicana) (UniProt Q27686). The assay is described as follows: qHTS Validation Assay for Activators of Leishmania Mexicana Pyruvate Kinase (AID 959). Conditions: purified L. mexicana pyruvate kinase, enzyme activity; series mostly up to 57.5 µM. In short, it runs like this:
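Purified LmPYK (E451W mutant, 0.2 nM) was incubated 1 h at room temperature with 0.5 mM PEP and 0.1 mM ADP in 50 mM imidazole pH 7.2, 50 mM KCl, 7 mM MgCl2; ATP formed was read by PKLight luminescence, normalized to DMSO wells.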

The target of assay [2] is Tyrosyl-DNA phosphodiesterase 1 (Homo sapiens) (UniProt Q9NUW8). The assay is described as follows: Confirmation Assay for Inhibitors of Tyrosyl-DNA Phosphodiesterase (TDP1) (AID 489007). Further: potency means the concentration at half of the fitted maximal effect; nearly all actives have a fitted effect of over 40% in size. To be noted: recombinant human TDP1 enzymatic activity, dose-response. In short, it runs like this:
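Recombinant E. coli-expressed Tdp1 (1 nM final) was preincubated with compounds 15 min at room temperature, then reacted 5 min with 15 nM 5'-biotin/3'-phosphotyrosine-FITC DNA substrate; cleavage read as loss of AlphaScreen signal (10 ug/ml beads, 10 min).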

In assay [3] the target is Ubiquitin carboxyl-terminal hydrolase 1 (Homo sapiens) (UniProt O94782). The assay is described as follows: Inhibitors of USP1/UAF1: Pilot qHTS (AID 504865).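 Further: rhodamine fluorescence freed from ubiquitin-rhodamine substrate followed over time; top concentration of the series differs between compounds; nearly all actives have a fitted effect of over 35% in size.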 Conditions: purified USP1/UAF1, Ub-rhodamine cleavage fluorescence; series mostly up to 114 µM. In short, it runs like this: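 USP1/UAF1 complex (1nM) preincubated with compound 15 min at room temperature, then Ub-Rho substrate (150nM final) added. Fluorescence read kinetically at 480/540 nm, 6 reads every 60 seconds. Buffer: 50mM HEPES pH 7.8, 0.5mM EDTA, 0.1 mg/ml BSA, 1mM TCEP, 0.01% Tween-20.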
Sequence of Ubiquitin carboxyl-terminal hydrolase 1 (Homo sapiens) (O94782 whole entry, looked up): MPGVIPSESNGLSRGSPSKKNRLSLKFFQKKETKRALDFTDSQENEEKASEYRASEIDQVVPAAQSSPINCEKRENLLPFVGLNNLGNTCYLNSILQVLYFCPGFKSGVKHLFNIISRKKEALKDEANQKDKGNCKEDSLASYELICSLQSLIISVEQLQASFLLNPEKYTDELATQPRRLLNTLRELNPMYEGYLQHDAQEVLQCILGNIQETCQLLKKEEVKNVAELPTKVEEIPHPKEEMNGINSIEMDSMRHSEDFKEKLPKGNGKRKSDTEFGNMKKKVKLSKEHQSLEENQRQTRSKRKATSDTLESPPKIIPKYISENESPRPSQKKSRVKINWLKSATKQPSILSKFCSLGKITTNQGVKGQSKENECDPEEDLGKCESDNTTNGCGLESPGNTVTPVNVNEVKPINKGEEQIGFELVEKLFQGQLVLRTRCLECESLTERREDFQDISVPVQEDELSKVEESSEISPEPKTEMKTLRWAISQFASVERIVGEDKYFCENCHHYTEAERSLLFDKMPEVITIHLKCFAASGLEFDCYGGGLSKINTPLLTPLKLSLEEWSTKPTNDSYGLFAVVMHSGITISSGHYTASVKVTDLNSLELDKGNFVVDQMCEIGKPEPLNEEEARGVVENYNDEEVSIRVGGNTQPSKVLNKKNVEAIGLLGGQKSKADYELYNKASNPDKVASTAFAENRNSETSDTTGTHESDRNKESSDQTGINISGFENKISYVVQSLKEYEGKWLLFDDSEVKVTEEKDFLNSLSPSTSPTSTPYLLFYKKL

The test system of a further assay is CP237. Briefly: qHTS profiling for inhibitors of Plasmodium falciparum proliferation (AID 504749). Further: nearly all actives have a fitted effect of over 60% in size. Further: potency means the concentration at half of the fitted maximal effect. Conditions: P. falciparum in erythrocytes, SYBR Green DNA, 72 h; series mostly up to 28.7 µM. In short, it runs like this:
as §1

The test system of the next assay is CP268. The description is as above. Conditions: P. falciparum in erythrocytes, SYBR Green DNA, 72 h; series mostly up to 28.7 µM. In short, it runs like this: as §1
For a further assay, the system named is DIV17. The description is as above. Conditions: P. falciparum in erythrocytes, SYBR Green DNA, 72 h; series mostly up to 28.7 µM. In short, it runs like this: as §1
Another assay concerns HB3. Described as above. To be noted: P. falciparum in erythrocytes, SYBR Green DNA, 72 h; series mostly up to 28.7 µM. In short, it runs like this:
as §1

The next assay has as its system TAB113. The assay is described as above. To be noted: P. falciparum in erythrocytes, SYBR Green DNA, 72 h; series mostly up to 28.7 µM. In short, it runs like this: as §1
The target in assay [4] is DNA dC->dU-editing enzyme APOBEC-3G (Homo sapiens) (UniProt Q9HC16). The assay is described as follows: qHTS for inhibitors of Vif-A3G interactions: Validation (AID 588379). Conditions: Vif-A3G protein interaction assay; series mostly up to 46.1 µM. In short, it runs like this: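 HeLa cells stably expressing Vif and A3G-eYFP, 700 cells/well, incubated overnight at 37 deg C, then exposed to compound overnight at 37 deg C. Inhibition of Vif-mediated degradation read as increased yellow fluorescence (Ex 488/Em 500-530) by laser-scanning cytometry.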
Sequence of DNA dC->dU-editing enzyme APOBEC-3G (Homo sapiens) (Q9HC16 whole entry, looked up): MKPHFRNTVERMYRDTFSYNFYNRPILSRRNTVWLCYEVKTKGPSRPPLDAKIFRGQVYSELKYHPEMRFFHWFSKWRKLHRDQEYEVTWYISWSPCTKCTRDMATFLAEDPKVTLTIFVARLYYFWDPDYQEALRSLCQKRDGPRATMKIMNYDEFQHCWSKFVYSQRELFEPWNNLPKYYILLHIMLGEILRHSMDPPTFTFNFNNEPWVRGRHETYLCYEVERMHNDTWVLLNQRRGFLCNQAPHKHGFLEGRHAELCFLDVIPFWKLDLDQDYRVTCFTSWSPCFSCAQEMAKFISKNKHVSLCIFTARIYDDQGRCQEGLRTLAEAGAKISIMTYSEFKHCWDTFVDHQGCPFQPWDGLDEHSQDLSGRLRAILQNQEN

The next assay concerns CP286. Briefly: qHTS profiling for inhibitors of Plasmodium falciparum proliferation (AID 504749). Further: nearly all actives have a fitted effect of over 60% in size. Further: potency means the concentration at half of the fitted maximal effect. Conditions: P. falciparum in erythrocytes, SYBR Green DNA, 72 h; series mostly up to 28.7 µM. In a few lines:
as §1

The target of assay [5] is DNA polymerase iota (Homo sapiens) (UniProt Q9UNA4). Briefly: qHTS for Inhibitors of Polymerase Iota: Confirmatory Assay for Cherry-picked Compounds (AID 720496). Further: potency means the concentration at half of the fitted maximal effect. To be noted: Pol iota primer extension, TAMRA/BHQ fluorescence. In a few lines: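 Buffer-only wells, without enzyme, serve as negative control. Test wells hold 10 nM Pol iota preincubated 15 min with compound before 50 nM final fluorogenic DNA substrate is added; signal is read at 0 and 10 min.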
Sequence of DNA polymerase iota (Homo sapiens) (Q9UNA4 whole entry, looked up): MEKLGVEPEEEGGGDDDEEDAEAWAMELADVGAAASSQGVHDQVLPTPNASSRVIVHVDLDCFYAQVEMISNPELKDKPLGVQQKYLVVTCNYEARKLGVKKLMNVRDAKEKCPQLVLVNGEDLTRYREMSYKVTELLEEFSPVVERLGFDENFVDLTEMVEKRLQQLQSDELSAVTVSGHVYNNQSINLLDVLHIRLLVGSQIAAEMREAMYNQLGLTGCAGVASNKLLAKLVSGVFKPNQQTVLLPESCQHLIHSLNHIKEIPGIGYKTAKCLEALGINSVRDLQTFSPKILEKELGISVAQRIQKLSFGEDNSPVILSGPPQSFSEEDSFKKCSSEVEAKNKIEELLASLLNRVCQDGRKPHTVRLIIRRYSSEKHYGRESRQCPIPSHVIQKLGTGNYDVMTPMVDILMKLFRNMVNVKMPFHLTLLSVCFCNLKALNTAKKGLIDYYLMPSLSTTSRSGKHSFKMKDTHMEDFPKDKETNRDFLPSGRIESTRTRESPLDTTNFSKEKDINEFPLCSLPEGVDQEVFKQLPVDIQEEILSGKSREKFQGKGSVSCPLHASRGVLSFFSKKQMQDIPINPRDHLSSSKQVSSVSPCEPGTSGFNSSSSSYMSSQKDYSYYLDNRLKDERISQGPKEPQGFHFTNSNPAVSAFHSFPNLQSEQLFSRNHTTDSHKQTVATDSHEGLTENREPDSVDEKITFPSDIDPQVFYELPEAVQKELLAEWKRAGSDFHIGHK

Assay [6] deals with DNA polymerase eta (Homo sapiens) (UniProt Q9Y253). The assay is described as follows: qHTS for Inhibitors of Polymerase Eta: Confirmatory Assay for Cherry-picked Compounds (AID 720502). Further: potency means the concentration at half of the fitted maximal effect. Conditions: Pol eta primer extension, TAMRA/BHQ fluorescence, 10 min. In a few lines: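 Human Pol eta (10 nM) was preincubated with compounds for 15 min at room temperature before adding 50 nM (final) DNA substrate: primer plus TAMRA reporter strand annealed to a BHQ-2-labeled template. Fluorescence (ex 525/em 598 nm) was read at 0 and 10 min.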
Sequence of DNA polymerase eta (Homo sapiens) (Q9Y253 whole entry, looked up): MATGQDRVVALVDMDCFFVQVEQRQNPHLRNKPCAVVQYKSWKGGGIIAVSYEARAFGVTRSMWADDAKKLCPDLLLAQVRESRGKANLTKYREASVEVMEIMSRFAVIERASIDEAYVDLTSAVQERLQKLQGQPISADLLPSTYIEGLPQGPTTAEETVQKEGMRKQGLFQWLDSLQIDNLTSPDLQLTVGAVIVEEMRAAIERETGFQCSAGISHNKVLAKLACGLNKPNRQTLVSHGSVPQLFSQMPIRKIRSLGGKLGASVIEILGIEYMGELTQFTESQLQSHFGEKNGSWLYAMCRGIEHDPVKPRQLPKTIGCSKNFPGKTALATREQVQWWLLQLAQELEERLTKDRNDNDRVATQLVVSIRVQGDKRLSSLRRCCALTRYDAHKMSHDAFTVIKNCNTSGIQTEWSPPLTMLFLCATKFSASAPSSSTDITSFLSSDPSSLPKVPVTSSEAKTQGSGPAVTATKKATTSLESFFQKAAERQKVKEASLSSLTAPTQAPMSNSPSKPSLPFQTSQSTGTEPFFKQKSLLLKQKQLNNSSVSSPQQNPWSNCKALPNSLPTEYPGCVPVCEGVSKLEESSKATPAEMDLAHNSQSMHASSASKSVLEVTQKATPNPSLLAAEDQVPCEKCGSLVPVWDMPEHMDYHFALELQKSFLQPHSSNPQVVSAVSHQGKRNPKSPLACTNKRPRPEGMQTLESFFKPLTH

Sequence of Pyruvate kinase (Leishmania mexicana) (Q27686 2-499 E452W): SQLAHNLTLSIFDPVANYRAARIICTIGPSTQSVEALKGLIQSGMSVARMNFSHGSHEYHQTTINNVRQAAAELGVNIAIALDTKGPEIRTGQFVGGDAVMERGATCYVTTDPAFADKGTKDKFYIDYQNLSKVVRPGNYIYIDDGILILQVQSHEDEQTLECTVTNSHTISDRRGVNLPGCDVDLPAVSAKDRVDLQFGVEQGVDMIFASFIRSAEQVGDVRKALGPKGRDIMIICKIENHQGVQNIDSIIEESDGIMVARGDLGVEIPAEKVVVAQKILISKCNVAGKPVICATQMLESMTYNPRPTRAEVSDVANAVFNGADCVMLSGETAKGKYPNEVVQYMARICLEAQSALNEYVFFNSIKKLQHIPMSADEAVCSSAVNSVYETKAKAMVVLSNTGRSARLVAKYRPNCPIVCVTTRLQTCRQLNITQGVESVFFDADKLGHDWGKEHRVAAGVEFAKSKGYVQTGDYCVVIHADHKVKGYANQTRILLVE
Sequence of Tyrosyl-DNA phosphodiesterase 1 (Homo sapiens) (Q9NUW8 whole entry, looked up): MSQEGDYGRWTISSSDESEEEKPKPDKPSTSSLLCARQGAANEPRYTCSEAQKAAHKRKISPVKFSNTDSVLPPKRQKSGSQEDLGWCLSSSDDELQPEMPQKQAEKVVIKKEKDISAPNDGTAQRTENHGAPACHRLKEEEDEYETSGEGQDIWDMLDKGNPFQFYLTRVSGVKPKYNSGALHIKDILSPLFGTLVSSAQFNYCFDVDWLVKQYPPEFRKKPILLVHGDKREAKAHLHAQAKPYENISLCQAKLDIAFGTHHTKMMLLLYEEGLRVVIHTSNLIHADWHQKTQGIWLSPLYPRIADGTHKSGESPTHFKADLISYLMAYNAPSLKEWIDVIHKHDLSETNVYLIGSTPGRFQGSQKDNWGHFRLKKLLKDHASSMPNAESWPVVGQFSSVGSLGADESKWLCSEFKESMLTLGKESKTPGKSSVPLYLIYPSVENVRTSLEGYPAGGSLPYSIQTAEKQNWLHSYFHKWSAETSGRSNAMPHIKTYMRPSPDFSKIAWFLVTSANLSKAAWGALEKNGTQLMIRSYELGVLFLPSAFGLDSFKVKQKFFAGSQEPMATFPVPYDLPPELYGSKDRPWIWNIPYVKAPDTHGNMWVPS

Take `C[C@@H]1C[C@H]2[C@H]3C[C@@H](F)C4=CC(=O)C=C[C@]4(C)[C@@]3(Cl)[C@@H](O)C[C@@]2(C)[C@@H]1C(=O)COC(=O)C(C)(C)C`: in the assay with CP260, the Potency was 12.6 µM (active). Moreover, the Potency entry with CP297 and with DIV14 was “inactive” each time.

As to `CO/N=C(\C(=O)N[C@@H]1C(=O)N2C(C(=O)O)=C(CSc3nc(=O)c(O)nn3C)CS[C@@H]12)c1csc(N)n1`, the Potency in [1] was 25.1 µM (active).

As for `O=C(NCc1ccccn1)c1ccc2nc(-c3ccco3)c(-c3ccco3)nc2c1`, the Potency in [2] was 10 µM (active).

Regarding `C(=C/c1ccccc1)/CN1CCN(C(c2ccccc2)c2ccccc2)CC1`, the Potency result (in assay [3]; with CP268; with DIV17; in the assay on HB3; in the assay on TAB113) was “inactive” each time. In addition, in the assay on CP237, the Potency was 3.55 µM (active).

With `Cc1c(C(=O)O)c(O)cc2c1C(=O)c1c(O)c([C@H]3O[C@H](CO)[C@@H](O)[C@H](O)[C@H]3O)c(O)c(O)c1C2=O`, the compound was called inactive in assay [4]. Besides, the Potency entry with CP237, in the assay with CP260, in the assay on CP268, with CP286, with CP297 and with DIV14 was “inactive” in each case. The Potency result with DIV17, in the assay on HB3 and in the assay on TAB113 was “inactive” each time.

With `COc1cc([C@H](Cc2ccccc2)NC(C)=O)oc(=O)c1`, the Potency in [5] was 37.7 µM (active); in [6] it was 23.9 µM (active).
